Assay in all cases: modulators of BK channel variants, profiling panel, selectivity assay, cell-based, U2OS BacMam, thallium flux, beta subunits (AID 1259406);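 note: initial slope of Thallos dye fluorescence rise after thallium is added; log ratio against the mean of 0.3% DMSO vehicle wells on the same plate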
The subject of one assay is F380Y. The conditions noted are these: at 30 µM.
For the next assay, the system named is F380Y/beta1. To be noted: at 30 µM.
A further assay relates to F380Y/beta2Delta. The conditions noted are these: at 30 µM.
Another assay concerns F380Y/beta4. The conditions noted are these: at 30 µM.
In assay [1] the target is Calcium-activated potassium channel subunit alpha-1 (Homo sapiens) + Leucine-rich repeat-containing protein 26 (Homo sapiens) (UniProt Q12791+Q2I0M4). The conditions noted are these: F380Y/Slo1WT/gamma1, at 30 µM.
Chain of Calcium-activated potassium channel subunit alpha-1 (Homo sapiens) + Leucine-rich repeat-containing protein 26 (Homo sapiens) (Q2I0M4 whole entry, looked up, one chain of several): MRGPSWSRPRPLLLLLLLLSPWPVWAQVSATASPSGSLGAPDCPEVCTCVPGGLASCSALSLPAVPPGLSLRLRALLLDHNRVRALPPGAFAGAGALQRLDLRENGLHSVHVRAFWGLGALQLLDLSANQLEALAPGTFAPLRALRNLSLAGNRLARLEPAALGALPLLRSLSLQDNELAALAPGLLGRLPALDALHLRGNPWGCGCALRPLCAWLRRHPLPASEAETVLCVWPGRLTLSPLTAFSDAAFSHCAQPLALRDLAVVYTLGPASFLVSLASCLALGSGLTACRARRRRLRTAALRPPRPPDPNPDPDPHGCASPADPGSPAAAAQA
The test system of another assay is R275C. To be noted: at 30 µM.
A further assay has as its system R275C/beta1. The conditions noted are these: at 30 µM.
The test system of a further assay is R275C/beta2Delta. The conditions noted are these: at 30 µM.
A further assay deals with R275C/beta4. The conditions noted are these: at 30 µM.
In a further assay the test system is R275C/Slo1WT/beta2. The conditions noted are these: at 30 µM.

Values without a mark were called inactive. Activity calls are given as the source filed them.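 Rule for the calls: active = thallium flux through the channel raised or lowered by more than 3 SD from vehicle-only wells, actives on both sides; inactive = the rest.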

Consider `N#CC1=C(Nc2ccccc2Cl)SC(c2ccncc2)NC1=O` (stereo not given), for which the log fold change Tl+ flux was -0.0226 in the assay with F380Y; 0.0482 in the assay on F380Y/beta1; 0.0198 with F380Y/beta2Delta; -0.00461 with F380Y/beta4; 0.0291 in assay [1]; 0.0616 with R275C. The log fold change Tl+ flux in the assay with R275C/beta1 was 0.0544; in the assay with R275C/beta2Delta it was 0.0222; in the assay on R275C/beta4, 0.0286; with R275C/Slo1WT/beta2 it was 0.0417.

On to `O=[N+]([O-])c1ccc(N2CCSCC2)cc1O`, for which the log fold change Tl+ flux in the assay with F380Y was -0.0426; in the assay on F380Y/beta1 it was -0.0279; in the assay on F380Y/beta2Delta, -0.0262; in the assay with F380Y/beta4 it was 0.012; in assay [1], 0.0289; in the assay with R275C, -0.00302. Further, the log fold change Tl+ flux with R275C/beta1 is -0.0429; in the assay on R275C/beta2Delta it was -0.0453; in the assay on R275C/beta4, -0.0292; with R275C/Slo1WT/beta2, 0.0333.

As to `Cc1nn(C)c(NCc2cccs2)c1[N+](=O)[O-]`, the log fold change Tl+ flux is 0.0023 with F380Y; 0.00245 in the assay with F380Y/beta1; 0.0628 with F380Y/beta2Delta; 0.018 in the assay on F380Y/beta4; 0.0148 in [1]; -0.00626 in the assay on R275C. The log fold change Tl+ flux with R275C/beta1 was -0.0048; in the assay on R275C/beta2Delta, 0.028; in the assay on R275C/beta4, -0.0356; in the assay with R275C/Slo1WT/beta2, -0.0229.

For `C1=CC=CC(C2C=CC=CC=C2)C=C1`, the log fold change Tl+ flux in the assay with F380Y was 0.0519; in the assay on F380Y/beta1, 0.0343; with F380Y/beta2Delta, -0.0453; with F380Y/beta4, 0.0315; in [1], -0.0568; with R275C it was -0.00176. Besides, the log fold change Tl+ flux in the assay on R275C/beta1 was -0.00852; with R275C/beta2Delta, -0.000831; with R275C/beta4, 0.0377; in the assay with R275C/Slo1WT/beta2, -0.0164.

Regarding `CS(=O)(=O)C(C#N)=NNc1ccc(OC(F)(F)F)cc1`, the log fold change Tl+ flux in the assay on F380Y is 0.0798; in the assay on F380Y/beta1, 0.148 (active); in the assay on F380Y/beta2Delta, 0.0975; in the assay with F380Y/beta4, 0.0278; in assay [1] it was 0.0802; in the assay with R275C, 0.0522. Moreover, the log fold change Tl+ flux in the assay on R275C/beta1 was 0.0751; in the assay on R275C/beta2Delta, 0.119 (active); with R275C/beta4, 0.0407; in the assay on R275C/Slo1WT/beta2, -0.0347.

Consider `CC(c1ccccc1)n1c(SCc2cc(=O)oc3cc(O)ccc23)n[nH]c1=O` (stereo not given), for which the log fold change Tl+ flux with F380Y is -0.0609; in the assay on F380Y/beta1, 0.00559; with F380Y/beta2Delta, 0.0151; in the assay with F380Y/beta4, 0.0558; in assay [1] it was 0.0977; in the assay on R275C, 0.0366. Moreover, the log fold change Tl+ flux with R275C/beta1 is 0.0338; in the assay on R275C/beta2Delta it was 0.123 (active); with R275C/beta4 it was 0.102 (active); with R275C/Slo1WT/beta2 it was -0.0189.

Consider `Cc1nn(Cc2nnc(-c3cc(C(F)(F)F)cc(C(F)(F)F)c3)o2)c(C)c1Br`, for which the log fold change Tl+ flux was -0.000532 in the assay with F380Y; -0.0352 in the assay on F380Y/beta1; -0.0793 in the assay on F380Y/beta2Delta; -0.0305 in the assay with F380Y/beta4; -0.0495 in [1]; -0.0117 with R275C. The log fold change Tl+ flux was -0.0379 in the assay on R275C/beta1, -0.0199 in the assay on R275C/beta2Delta, 0.00363 in the assay on R275C/beta4 and 0.0313 with R275C/Slo1WT/beta2.

On to `CCC(=NOc1ccc(C(F)(F)F)cn1)c1ccc(-c2ccccc2F)cc1`, for which the log fold change Tl+ flux is 0.147 (active) in the assay with F380Y; -0.0225 in the assay with F380Y/beta1; 0.0209 with F380Y/beta2Delta; -0.0257 in the assay with F380Y/beta4; -0.0559 in assay [1]; -0.0194 in the assay with R275C. Also, the log fold change Tl+ flux in the assay on R275C/beta1 is 0.00871; in the assay with R275C/beta2Delta, 0.0154; in the assay with R275C/beta4, 0.0265; in the assay with R275C/Slo1WT/beta2, -0.0112.

Turning to `COC(=O)c1cc(-c2nc(-c3ccc(Cl)cc3Cl)cs2)c(SC)s1`, the log fold change Tl+ flux in the assay on F380Y is -0.0122; with F380Y/beta1, -0.00509; in the assay with F380Y/beta2Delta it was 0.0439; in the assay with F380Y/beta4 it was 0.00731; in assay [1] it was 0.00703; in the assay with R275C, -0.00909. The log fold change Tl+ flux in the assay with R275C/beta1 is -0.0387; with R275C/beta2Delta, 0.0331; in the assay with R275C/beta4, -0.0197; in the assay with R275C/Slo1WT/beta2 it was -0.00912.

Consider `N#CC(NCc1ccccc1Cl)=C(C#N)NCc1c(F)cccc1Cl`, for which the log fold change Tl+ flux with F380Y was -0.0652; with F380Y/beta1 it was -0.0209; in the assay on F380Y/beta2Delta it was -0.0204; with F380Y/beta4 it was -0.171 (active); in assay [1], -0.129 (active); in the assay with R275C it was -0.2 (active). For the same compound, the log fold change Tl+ flux in the assay with R275C/beta1 is -0.262 (active); with R275C/beta2Delta, -0.0733; in the assay with R275C/beta4 it was -0.185 (active); in the assay with R275C/Slo1WT/beta2, 0.00197.

Turning to `COC(OC)c1ccc(C#N)c(SC)n1`, the log fold change Tl+ flux in the assay with F380Y is 0.0176; in the assay with F380Y/beta1, -0.0051; with F380Y/beta2Delta, 0.00992; in the assay on F380Y/beta4, 0.0407; in assay [1] it was -0.00294; with R275C it was -0.0258. For the same compound, the log fold change Tl+ flux with R275C/beta1 was -0.00195; in the assay on R275C/beta2Delta it was 0.0434; in the assay with R275C/beta4, -0.0479; in the assay on R275C/Slo1WT/beta2 it was -0.0163.

For `Cc1nc(-c2n[nH]c(=S)n2C)cs1`, the log fold change Tl+ flux in the assay on F380Y is -0.0125; in the assay with F380Y/beta1, -0.0212; in the assay on F380Y/beta2Delta, 0.0116; in the assay on F380Y/beta4, -0.0241; in assay [1], 0.0365; in the assay with R275C it was 0.0188. For the same compound, the log fold change Tl+ flux was 0.00398 in the assay with R275C/beta1, 0.0232 with R275C/beta2Delta, -0.0295 with R275C/beta4 and -0.00583 in the assay on R275C/Slo1WT/beta2.

As to `O=C(CN1CCOCC1)Nc1ccccc1Sc1nccc(C(F)(F)F)n1`, the log fold change Tl+ flux with F380Y was 0.0122; in the assay on F380Y/beta1, -0.00692; in the assay with F380Y/beta2Delta, -0.0219; in the assay on F380Y/beta4 it was -0.00275; in assay [1], 0.0522; in the assay with R275C, -0.0101. The log fold change Tl+ flux is -0.0285 with R275C/beta1, -0.0136 with R275C/beta2Delta, 0.0162 with R275C/beta4 and 0.0195 with R275C/Slo1WT/beta2.

Source of the values: PubChem BioAssay.
